Experimental data reported in the supplement of paper PMC6992640.
± gives the standard deviation of the averaged measurements.

Tests used:
Test in all cases: cell viability (% of vehicle); higher = less cytotoxic
Conditions in all cases: 10 µM; 72 h
HCI01 = system: HCI01 (cells of a triple-negative basal-like breast cancer xenograft)
HCI03 = system: HCI03 (cells of an ER-positive luminal breast cancer xenograft)
HCI09 = system: HCI09 (cells of a triple-negative luminal androgen receptor type breast cancer xenograft)
HCI11 = system: HCI11 (cells of an ER-positive luminal breast cancer xenograft)
HCI13 = system: HCI13 (cells of an ER-positive luminal breast cancer xenograft)
HCI16 = system: HCI16 (cells of a triple-negative basal-like breast cancer xenograft)
UCD52 = system: UCD52 (cells of a triple-negative basal-like breast cancer xenograft)
WHIM2 = system: WHIM2 (cells of a triple-negative basal-like breast cancer xenograft)
WHIM30 = system: WHIM30 (cells of a triple-negative basal-like breast cancer xenograft)
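Note: PDX cells carrying CMV promoter-driven luciferase, viability read as total photon flux per second by IVIS imaging following D-luciferin, vehicle control 0.1% DMSO.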

Row | SMILES | cell viability (HCI01) | cell viability (HCI03) | cell viability (HCI09) | cell viability (HCI11) | cell viability (HCI13) | cell viability (HCI16) | cell viability (UCD52) | cell viability (WHIM2) | cell viability (WHIM30)
1 | COC(=O)C1=C(C)NC(C)=C(C(=O)OC)C1c1ccccc1[N+](=O)[O-] [Nifedipine] | 82.2 ± 18 | 130 | 66.9 ± 6.3 | 71.2 | 93.3 ± 14 | 111 | 92.25 ± 0.35 | 92.3 ± 17 | 110.7 ± 0.67
2 | C=C1c2cccc(O)c2C(O)=C2C(=O)C3(O)C(O)=C(C(N)=O)C(=O)C(N(C)C)C3C(O)C12.Cl (stereo not given) [Methacycline HCl] | 114 ± 4.2 | 128 | 104 ± 5.9 | 81.8 | 140 ± 12 | 158 | 111 ± 5.5 | 94.3 ± 2 | 121 ± 2.4
3 | CN(CC=CC#CC(C)(C)C)Cc1cccc2ccccc12.Cl [Terbinafine HCl] | 93.6 ± 30 | 99 | 86.02 ± 0.12 | 81.6 | 73 ± 1.7 | 123 | 70.5 ± 7.4 | 62.8 ± 10 | 91.1 ± 1.7
4 | CCN1CCCC1CNC(=O)c1cc(S(=O)(=O)CC)c(N)cc1OC (stereo not given) [Amisulpride] | 189 ± 32 | 126 | 108 ± 14 | 100 | 82.7 ± 0.84 | 159 | 116 ± 15 | 122 ± 4 | 139 ± 2.1
5 | O=C([O-])C(O)C(O)C(O)C(O)C(O)CO.O=C([O-])C(O)C(O)C(O)C(O)C(O)CO.[Ca+2] (stereo not given) [Calcium Gluceptate] | 134 ± 3.3 | 162 | 112 ± 4.9 | 127 | 110 ± 8.2 | 124 | 87.2 ± 13 | 109 ± 3.2 | 141 ± 8.1
6 | Cc1cccc(C)c1NC(=O)C1CCCCN1C.Cl (stereo not given) [Mepivacaine HCl] | 87.6 ± 1.4 | 89.2 | 97.91 ± 0.71 | 96.2 | 124 ± 2.2 | 118 | 70.4 ± 3.6 | 89.7 ± 14 | 166 ± 4.5
7 | Cl.O=C1CN2Cc3c(ccc(Cl)c3Cl)NC2=N1 [Anagrelide HCl] | 121 ± 3.8 | 140 | 103 ± 9.3 | 120 | 128 ± 11 | 103 | 84.4 ± 4.6 | 116 ± 3.4 | 98.1 ± 2.5
8 | O=c1[nH]c(=O)n(C2CC(O)C(CO)O2)cc1C(F)(F)F (stereo not given) [Triflurdine (Viroptic)] | 123 ± 1.4 | 132 | 137 ± 70 | 111 | 147 ± 24 | 97.1 | 116 ± 1.5 | 87.8 ± 36 | 132 ± 15
9 | COCCCN1CCC(NC(=O)c2cc(Cl)c(N)c3c2OCC3)CC1 [Prucalopride] | 86.2 ± 8.4 | 134 | 99.9 ± 20 | 94.2 | 120 ± 13 | 122 | 89.3 ± 11 | 91.4 ± 9.2 | 123 ± 2.2
10 | COc1c(C)c2c(c(O)c1CC=C(C)CCC(=O)OCCN1CCOCC1)C(=O)OC2 [Mycophenolate Mofetil] | 141 ± 31 | 106 | 86.9 ± 23 | 103 | 81.8 ± 11 | 86.2 | 91.4 ± 22 | 112 ± 7.2 | 130 ± 30
11 | COc1ccc2c(c1)c(CC(=O)O)c(C)n2C(=O)c1ccc(Cl)cc1 [Indomethacin] | 106 ± 20 | 88.7 | 96.7 ± 1.1 | 79.2 | 105 ± 4.9 | 92 | 72.4 ± 13 | 92.1 ± 4.3 | 93 ± 5.3
12 | NS(=O)(=O)c1cc2c(cc1Cl)NC=NS2(=O)=O [Chlorothiazide] | 101 ± 4.1 | 149 | 102 ± 12 | 121 | 134 ± 16 | 90 | 93.8 ± 13 | 89.4 ± 27 | 124 ± 29
13 | NCC1OC(OC2C(CO)OC(OC3C(O)C(N)CC(N)C3OC3OC(CN)C(O)C(O)C3N)C2O)C(N)C(O)C1O.O=S(=O)(O)O (stereo not given) [Neomycin sulfate] | 90.1 ± 22 | 135 | 91.8 ± 9.7 | 95.9 | 79.9 ± 2.5 | 111 | 92.9 ± 8.6 | 102 ± 7.7 | 95.9 ± 4.7
14 | CN(CCOc1ccc(CC2SC(=O)NC2=O)cc1)c1ccccn1.O=C(O)C=CC(=O)O (stereo not given) [Rosiglitazone maleate] | 132 ± 20 | 115 | 94 ± 16 | 90.1 | 107.5 ± 0.5 | 99.6 | 105 ± 7.2 | 156 ± 25 | 136 ± 25
15 | OCC(O)C(O)C(O)C(O)CO (stereo not given) [Sorbitol] | 89.2 ± 28 | 132 | 92.6 ± 8.6 | 84 | 102 ± 3.2 | 111 | 87.63 ± 0.58 | 86.6 ± 8.6 | 83.33 ± 0.53
16 | CCOC(=O)c1ccc(OC(=O)CCCCCN=C(N)N)cc1.CS(=O)(=O)O [Gabexate mesylate] | 170 ± 9.1 | 122 | 98 ± 3.2 | 147 | 96.8 ± 1.2 | 159 | 142 ± 6.2 | 111 ± 10 | 180 ± 27
17 | CC(C)(C)C(=O)C(Oc1ccc(Cl)cc1)n1ccnc1 (stereo not given) [Climbazole] | 152 ± 37 | 115 | 89.7 ± 16 | 98.8 | 86.4 ± 8.3 | 131 | 96 ± 10 | 121 ± 6.3 | 120 ± 8.6
18 | O=C(O)c1ccc2c(c1)nc(Nc1cccc(Cl)c1)c1ccncc12 [CX-4945 (Silmitasertib)] | 115 ± 62 | 111 | 28.5 ± 13 | 137 | 192 ± 22 | 106 | 78 ± 8.1 | 99.48 ± 0.45 | 79.9 ± 14
19 | COc1ccc(-n2nc(C(N)=O)c3c2C(=O)N(c2ccc(N4CCCCC4=O)cc2)CC3)cc1 [Apixaban] | 100.8 ± 0.64 | 113 | 93.5 ± 17 | 173 | 149 ± 8.9 | 82.4 | 90.7 ± 6.2 | 97.6 ± 8.3 | 85.2 ± 14
20 | CC(C)NCC(O)COc1cccc2ccccc12.Cl (stereo not given) [Propranolol HCl] | 109.73 ± 0.067 | 104 | 100 ± 15 | 84.5 | 97.8 ± 24 | 96.6 | 83.3 ± 4.4 | 83.3 ± 16 | 108 ± 7.8
